Common to all, as to assay type: functional
Assay [1] has as its target Solute carrier family 2, facilitated glucose transporter member 1 (Homo sapiens) (UniProt P11166). Nature of the assay: ST_JUDE_LEISH: Cytotoxicity at 2uM final concentration against transgenic Leishmania Mexicana promastigotes LmGLUT1 that are glucose transport deficient and complemented with the human glucose transporter GLUT1. Activity is measured by DNA content using SYBR green in vitro.

The target of assay [2] is Hexose transporter 1 (Plasmodium falciparum) (UniProt O97467). Nature of the assay: ST_JUDE_LEISH: Cytotoxicity at 2uM final concentration against transgenic Leishmania Mexicana promastigotes LmPfHT that are glucose transport deficient and complemented with the Plasmodium falciparum hexose transporter. Activity is measured by DNA content using SYBR green in vitro.
Assay [3] addresses Glucose transporter (Leishmania mexicana) (UniProt O61059). Nature of the assay: ST_JUDE_LEISH: Cytotoxicity at 2uM final concentration against transgenic Leishmania Mexicana promastigotes LmGT2 that are glucose transport deficient and complemented with the L. Mexicana glucose transporter 2. Activity is measured by DNA content using SYBR green in vitro.

Chain of Solute carrier family 2, facilitated glucose transporter member 1 (Homo sapiens) (P11166 whole entry): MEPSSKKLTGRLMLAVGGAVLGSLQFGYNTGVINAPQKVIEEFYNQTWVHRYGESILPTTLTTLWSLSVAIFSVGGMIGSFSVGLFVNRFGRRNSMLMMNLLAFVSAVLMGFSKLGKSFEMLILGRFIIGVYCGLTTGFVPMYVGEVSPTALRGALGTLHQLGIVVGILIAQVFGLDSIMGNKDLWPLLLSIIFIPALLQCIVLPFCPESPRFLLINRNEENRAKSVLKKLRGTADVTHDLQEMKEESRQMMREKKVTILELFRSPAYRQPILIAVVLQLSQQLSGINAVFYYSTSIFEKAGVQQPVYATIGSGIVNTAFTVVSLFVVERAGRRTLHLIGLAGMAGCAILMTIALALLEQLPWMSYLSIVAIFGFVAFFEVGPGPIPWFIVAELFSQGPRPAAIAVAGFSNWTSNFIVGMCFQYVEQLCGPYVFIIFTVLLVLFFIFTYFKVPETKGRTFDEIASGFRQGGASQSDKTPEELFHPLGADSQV

As for `O=C(Nc1ccccc1Cl)N(Cc1cc(Cl)cc(Cl)c1)CC(O)COc1ccc(Cl)c(F)c1` (configuration not stated), the inhibition (usually the drop in the measured response relative to a control, in per cent) in assay [1] is 2.94%; in assay [2], 2.72%; in assay [3], -2.7%.
On to `COc1cc(OC)c(NC(=O)C2c3ccccc3C(=O)N(C)C2c2cccs2)cc1Cl` (configuration not stated), for which the inhibition in assay [1] came out at 2.2%; in assay [2], 5.87%; in assay [3], 5.98%.
For the molecule `C[C@H](Cc1ccc(C[C@@H](C)NCC(O)c2cc(Cl)c(N)c(Cl)c2)cc1)NCC(O)c1cc(Cl)c(N)c(Cl)c1` (some centres not stated), the inhibition is 0.36% in assay [1], 0.31% in assay [2] and 1.14% in assay [3].
`CCNc1cc(C(=O)N[C@@H](Cc2ccccc2)[C@H](O)CNC2C3CC4CC(C3)CC2C4)cc(N2CCCCS2(=O)=O)c1` (some centres not stated): the inhibition in assay [1] was 0.69%; in assay [2] it was 0.88%; in assay [3], -1.02%.
With `CCCCCCCCc1nc(C)c(Br)c(O)c1Br`, the inhibition in assay [1] amounted to 3.91%; in assay [2], 5.98%; in assay [3], 0.8%.
Consider `Cc1cc(CNCC2CCC(CNCCCc3ccccc3)CC2)ccc1O` (configuration not stated), for which the values for the inhibition in assay [1], in assay [2] and in assay [3] were 9.97%, 8.79% and 7.65%, respectively.
As for `NCC1CCCN1Cc1ccc(-c2ccc(-c3nc4cc(C(F)(F)F)ccc4[nH]3)s2)cc1` (configuration not stated), the figures for the inhibition in assay [1], in assay [2] and in assay [3] were 1.42%, -0.28% and -0.19%, respectively.
For `O=C(Nc1cccc(-c2nn3ccccc3c2-c2ccnc(Nc3ccc(NCCCN4CCOCC4)c(F)c3)n2)c1)c1c(F)cccc1F`, in that order: 46.9%, 30.5% and 5.22%.
For `CC(=O)Nc1cccc(Nc2nccc(Nc3ccc(Oc4ccccc4)cc3)n2)c1`, in that order: 1.64%, 2.76% and -0.82%.
Take `CC(C)CNCc1ccc(-c2cccc(CN(CCCN3CCN(C)CC3)C(=O)/C=C/c3ccccc3)c2)cc1`: the inhibition was determined as 5.83% in assay [1], 5.21% in assay [2] and 5.27% in assay [3].
Regarding `O=C(NCc1cccc(F)c1)Nc1cccc(-c2ccc(-c3nc4cc(C(F)(F)F)ccc4[nH]3)cc2)c1`, the inhibition was 0.26% in assay [1], 1.57% in assay [2] and 0.07% in assay [3].
`O=C(/C=C/c1ccc(Cl)c(Cl)c1)N1CCC(C(O)CN2CCC(c3c[nH]c4ccccc34)CC2)CC1` (configuration not stated): the inhibition in assay [1] came to 2.18%; in assay [2], 1.82%; in assay [3], 0.09%.
`CCc1ccc(O)c(-c2cc(C(=O)Nc3ccc(OC)c(Cl)c3)[nH]n2)c1`: the results for the inhibition in assay [1], in assay [2] and in assay [3] were 0.23%, 0.3% and -7%, respectively.
On to `COc1ccc2ncc(F)c(CCN3CCC(CNC(=O)C(=O)c4c[nH]c5ccccc45)CC3)c2n1`, for which the inhibition in assay [1] worked out at 6.8%; in assay [2], 7.49%; in assay [3], 1.37%.
For `COc1ccc(NC(=O)[C@H](Cc2ccccc2)Nc2cc(C)nc(NCCc3ccc(F)cc3)n2)cc1`, in that order: 11.8%, 13% and 10%.
For `Cc1nc2nc(N)nc(N)c2c(C)c1Cc1ccccc1I`, in that order: 9.13%, 8.12% and 6.31%.
For `O=C(NCc1ccc(Cl)c(Cl)c1)c1ccc(-c2nc3ccc(F)cc3[nH]2)cc1`, in that order: 12.4%, 11.1% and 11.6%.
As to `Cn1ccnc1S(=O)(=O)CCNCc1ccc(-c2ccc3ncnc(Nc4ccc(OCc5cccc(F)c5)c(Cl)c4)c3c2)o1`, the inhibition in assay [1] came to 3.08%; in assay [2] it was 6.11%; in assay [3] it was 0.71%.
On to `O=C(N/C(=C/c1cccc([N+](=O)[O-])c1)c1nc2ccccc2[nH]1)c1cccc(Br)c1`, for which the values for the inhibition in assay [1], in assay [2] and in assay [3] were 2.64%, 1.64% and -0.27%, respectively.
For `c1cncc(Oc2ccc(Nc3ccnc4cc(-c5cccc(CN6CCCCC6)c5)ccc34)cc2)c1`, in that order: 3.68%, 2.51% and 2.68%.
Regarding `C=CCN(C(=O)c1ccc(Cl)c([N+](=O)[O-])c1)c1nc(-c2ccccc2)cs1`, the inhibition in assay [1] was found to be 10.6%; in assay [2], 9.45%; in assay [3], 7.89%.
As to `Cc1ccc(-c2nc(NC(=O)Nc3ccc(C(F)(F)F)cc3)sc2C)cc1Cl`, the inhibition stood at 5.17% in assay [1], 1.68% in assay [2] and 1.54% in assay [3].
Take `COc1cc(-n2cnc3cc(-c4ccc([N+](=O)[O-])cc4)sc3c2=O)ccc1OCCN1CCCC1`: the inhibition in assay [1] came out at 19.5%; in assay [2], 20%; in assay [3] it was 16%.
For `Cc1cc(NC(=O)c2coc3cc(F)c(N4CC(C)N(C)C(C)C4)cc23)cnc1-c1ccc(C#N)cc1` (configuration not stated), in that order: 0.22%, -1% and -1.53%.
Consider `COC(=O)c1cccc(CNCc2ccc(-c3ccc(-c4nc5cc(F)ccc5[nH]4)cc3)cc2)c1`, for which the inhibition in assay [1] was 13%; in assay [2], 6.26%; in assay [3], 4.98%.
Turning to `COc1ccc(-c2ccc(NC(=O)c3ccccc3)cc2)cc1CN1CCCN(C)CC1`, the results for the inhibition in assay [1], in assay [2] and in assay [3] were 1.09%, -0.14% and -1.41%, respectively.
Turning to `CN1CCN(CCCNc2ncc3c(-c4ccc(NC(=O)Nc5cc(C(F)(F)F)ccc5F)c(F)c4)nn(C)c3n2)CC1`, the values for the inhibition in assay [1], in assay [2] and in assay [3] were -0.98%, -3.33% and 7.86%, respectively.
As for `CCN(CC)CCCN(CCCN(CC)CC)c1cc(C)nc(Nc2ccc3cc(Br)ccc3c2)n1`, the inhibition in assay [1] came to 1.34%; in assay [2], 4.9%; in assay [3] it was 3.03%.
For `Cc1ccc(Nc2nc(C)cc(Nc3cccc(C#N)c3)n2)cc1`, in that order: 42.3%, 65.8% and 16.3%.
For the molecule `O=C(Nc1cc(C(F)(F)F)cc(C(F)(F)F)c1)c1cccc([N+](=O)[O-])c1`, the inhibition in assay [1] is 3.73%; in assay [2] it was 4.66%; in assay [3], 2.84%.
Turning to `CC(=O)Nc1ccc(C(=O)Nc2cccc(-c3cccc(-c4nc5cc(C(F)(F)F)ccc5[nH]4)c3)c2)cn1`, the inhibition in assay [1] was -0.64%; in assay [2], -2.32%; in assay [3], -1.64%.
Take `NC1CCN(Cc2cccc(-c3ccc(-c4nc5cc(C(F)(F)F)ccc5[nH]4)cc3)c2)C1` (configuration not stated): the inhibition in assay [1] was 0.52%; in assay [2], 5.22%; in assay [3] it was 2.71%.
For `Cc1cc(-c2ccc(NC(=O)c3coc4ccc(N5CC(C)N(C)C(C)C5)cc34)cc2C)cc(C)n1` (configuration not stated), the inhibition came out at 2.55% in assay [1], 3.78% in assay [2] and 1.55% in assay [3].
In the case of `CS(=O)(=O)NCCCNCc1ccc(-c2cccc(-c3nc4cc(F)ccc4[nH]3)c2)cc1`, the inhibition was -2.11% in assay [1], 0.22% in assay [2] and -0.29% in assay [3].

For the origin of these results see ChEMBL document CHEMBL3433997, “St. Jude Leishmania screening dataset” (2016).
